Assay outcomes as filed in PubChem BioAssay.
Hits are enriched below; roughly 0.9% of the tested compounds scored in any of these assays.
PPARg SRC-1 ag: agonists of human PPARgamma SRC-1 coactivator recruitment; activation, % at 8 µM; P37231; PPARgamma-SRC-1 coactivator recruitment biochemical assay; AID 631; hit rate 0.41% among 200,000; in the data active means activation above about 19%;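 further: 0% = DMSO and 100% = reference agonist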
Target sequence (P37231 whole entry, looked up): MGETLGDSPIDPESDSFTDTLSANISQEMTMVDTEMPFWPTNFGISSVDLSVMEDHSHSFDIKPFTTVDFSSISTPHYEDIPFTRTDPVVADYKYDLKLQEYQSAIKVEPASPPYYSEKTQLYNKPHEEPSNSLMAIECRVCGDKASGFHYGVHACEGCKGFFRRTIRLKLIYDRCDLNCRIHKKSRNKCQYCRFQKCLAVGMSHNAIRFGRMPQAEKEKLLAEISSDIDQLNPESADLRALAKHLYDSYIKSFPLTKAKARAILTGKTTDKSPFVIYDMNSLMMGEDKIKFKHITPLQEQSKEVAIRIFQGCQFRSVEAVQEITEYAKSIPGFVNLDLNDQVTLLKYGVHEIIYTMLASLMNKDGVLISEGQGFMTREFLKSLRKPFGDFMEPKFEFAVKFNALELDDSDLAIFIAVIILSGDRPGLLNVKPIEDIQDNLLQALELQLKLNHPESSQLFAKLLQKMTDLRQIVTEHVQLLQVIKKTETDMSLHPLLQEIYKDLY
PPARg SRC-2 ag: agonists of SRC-2 recruitment by human PPARgamma. P37231. PPARgamma LBD-SRC-2 recruitment, biochemical. activation, % at 8 µM. hit rate 0.34% among 200,000. AID 1032; in the data active means activation above about 22%;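 further: 0% = vehicle and 100% = reference agonist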
SRC3 TRFRET art: counter-screen for PPARgamma SRC-3 recruitment agonists: TR-FRET artefact | TR-FRET ratio at 8 µM | AID 1048 | PPARgamma/SRC-3 format; stronger effect = higher value | hit rate 0.39% among 99,000
SRC1 TRFRET art: flags TR-FRET format artefacts in PPARgamma SRC-1 recruitment agonist screen | TR-FRET detection artefact counter-screen, emission ratio; stronger effect = higher value | TR-FRET ratio at 8 µM | hit rate 0.34% among 99,000 | AID 1051; in the data active means TR-FRET ratio above about 2300
PPARg SRC3 recr: agonists of human PPARgamma SRC-3 coactivator recruitment. P37231. biochemical PPARgamma/SRC-3 coactivator recruitment assay. activation, % at 8 µM. hit rate 0.26% among 200,000; in the data active means activation above about 23%;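 further: 0% = DMSO and 100% = reference agonist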
TR-FRET SRC-2 ct: TR-FRET artefact, counter-screen to PPARgamma/SRC-2 agonist assay | hit rate 0.4% among 200,000 | stronger effect = higher value | AID 1049 | TR-FRET ratio at 8 µM
PPARg SRC2 ag: human PPARgamma SRC-2 recruitment agonism, confirmation | shares compounds with PPARg SRC3 recr | biochemical SRC-2 recruitment by PPARgamma | activation, % at 8 µM | hit rate 52% among 790 | AID 1297; in the data active means activation above about 22%;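 further: 0% = vehicle alone and 100% = reference agonist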
PPARg SRC1 conf: human PPARgamma SRC-1 recruitment agonism, confirmation; shares compounds with PPARg SRC3 recr; hit rate 43% among 790; PPARgamma–SRC-1 coactivator recruitment biochemical assay; activation, % at 8 µM; in the data active means activation above about 20%;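 further: 0% = vehicle wells and 100% = reference agonist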
PPARg SRC3 ag: confirmation of agonists of SRC-3 recruitment by human PPARgamma; shares compounds with PPARg SRC3 recr; biochemical PPARgamma-SRC-3 coactivator recruitment, agonist mode; activation, % at 8 µM; hit rate 29% among 790; AID 1301; in the data active means activation above about 24%;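 further: 0% = vehicle wells and 100% = reference agonist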
Starred values were filed as active, the others as inactive; x = not tested or not shown. Unless noted, no stated cut-off is given here; in the data, active means TR-FRET ratio above about 2000; inactive means the rest.

SMILES	PPARg SRC-1 ag	PPARg SRC-2 ag	SRC3 TRFRET art	SRC1 TRFRET art	PPARg SRC3 recr	TR-FRET SRC-2 ct	PPARg SRC2 ag	PPARg SRC1 conf	PPARg SRC3 ag
CN1/C(=C/c2cc[n+](C)c3ccccc23)C=Cc2ccccc21	33*	42*	2217*	2343*	26*	1994*	5	4	5
O=C(Nc1nc2c(s1)CN(Cc1ccccc1)CC2)c1cccc(S(=O)(=O)N2CCc3ccccc32)c1	37*	15	x	x	39*	4126*	50*	41*	30*
Nc1c(C(=O)Nc2ccc(Br)cc2)sc2nc(-c3ccco3)ccc12	11	23*	x	x	25	1930	15	13	6
COc1ccc(-c2oc3ncnc(NCCCN4CCOCC4)c3c2-c2ccc(OC)cc2)cc1	1	-3	x	x	-1	1464	x	x	x
C#CCSc1ncc(-c2ccccc2)cn1	21*	10	1553	2074	6	1733	5	4	5
N#Cc1c(N)nc2c3c(sc(=N)c2c1N)NC(=O)CC3c1ccccc1 (stereo not given)	27*	20	x	x	26*	2053*	5	5	8
Cc1cc2ccccc2n1CCNC(=O)c1ccc(S(=O)(=O)N2CCCCC2)cc1	24*	26*	x	x	44*	3753*	93*	80*	70*
COc1ccc(NC(=O)CSc2c3c(nc4cc(Cl)ccc24)CCCC3)cc1OC	0	2	1721	1955	6	1586	x	x	x
COc1cc(NC(C)=O)ccc1-c1cc2ccccc2oc1=O	16	12	1621	1840	1	1672	x	x	x
O=C(c1cc2c(s1)-c1ccccc1OC2)N1CCN(c2ccccc2)CC1	19*	21	x	x	11	2061*	22	19	12
Cc1nn(Cc2ccc(F)cc2)c(C)c1NC(=O)CCCn1nc([N+](=O)[O-])cc1C	2	13	1734	1559	8	1598	x	x	x
COc1ccc(/C=C2/C(=O)N(Cc3ccccc3)N=C2C)cc1	1	0	1500	1736	4	1595	x	x	x
CCOC(=O)c1sc(=S)n(-c2ccccc2)c1SC	-3	-1	x	x	3	1626	x	x	x
CCCOc1ccc(C2C(C(=O)c3ccco3)=C(O)C(=O)N2CCCn2ccnc2)cc1 (stereo not given)	19*	14	x	x	24	1725	10	5	9
FC(F)(F)c1nnc2ccc(Sc3ccccn3)nn12	-6	1	1375	1703	4	1487	x	x	x
Cc1sc2nc(CN(Cc3cccs3)C(=O)NC3CCCCC3)[nH]c(=O)c2c1C	-1	8	x	x	8	1624	x	x	x
O=C(CCSc1ccccc1)Nc1nnc(-c2cccs2)o1	2	7	1443	1894	4	1600	x	x	x
CC(C)OC(=O)CCCN1C(=O)c2ccc(N)cc2C1=O	9	23*	x	x	13	1654	1	3	-1
O=C1CC(N2CCN(c3ncccn3)CC2)C(=O)N1CCc1ccccc1 (stereo not given)	-4	3	1549	1661	8	1486	x	x	x
CN(C)c1ccc(N2CN=C3SCC(=O)N3C2)cc1	50*	64*	x	x	86*	2229*	6	10	3
CCn1c(=O)cc(SCC(=O)Nc2ccc3c(c2)OCCO3)c2ccccc21	69*	85*	x	x	92*	3434*	65*	46*	43*
CCOC(=O)c1c(OCC)[nH]c2c1cc(O)c1ccccc12	19*	6	x	x	20	1702	8	8	5
CCCC(=O)Nc1nc(C)c(C(C)=O)s1	35*	30*	2466*	2803*	21	2441*	32*	21*	21
O=C(c1cc2c(s1)-c1ccccc1OC2)N1CCN(c2ccccn2)CC1	30*	22*	x	x	30*	2008*	34*	30*	20
N#Cc1cc2c(nc1SCc1ccccc1)CCCCC2	12	35*	x	x	9	1973*	37*	33*	24*
SMILES	PPARg SRC-1 ag	PPARg SRC-2 ag	SRC3 TRFRET art	SRC1 TRFRET art	PPARg SRC3 recr	TR-FRET SRC-2 ct	PPARg SRC2 ag	PPARg SRC1 conf	PPARg SRC3 ag
CC(=O)Oc1cc2cccc(OC(C)=O)c(=O)c2c(OC(C)=O)c1OC(C)=O	11	17	1773	1973	10	1830	8	7	4
CCOC(=O)CSc1nnc(-c2cccs2)n1-c1ccccc1	6	6	x	x	6	1676	x	x	x
C=CCOc1cccc(C2C(C(=O)c3ccc(C)o3)=C(O)C(=O)N2c2nccs2)c1 (stereo not given)	24*	32*	x	x	23	2025*	2	-1	3
Cc1cc2c(c(SCC#N)n1)C(=O)OC2	8	3	1743	1789	-1	1727	x	x	x
Cc1ccc(NCCNc2ccc(C)cc2)cc1	-2	-5	x	x	7	1533	x	x	x
CSc1ncccc1C(=O)OCC(=O)c1ccccc1Br	-5	0	1555	1823	-2	1616	x	x	x
Cc1nn(C)c(C)c1NC(=O)CSc1nc(-c2ccccc2Cl)nc2c1cnn2-c1ccccc1	19*	-2	x	x	14	1882	4	-2	-2
O=C1c2ccccc2CC1Sc1nnc(-c2ccncc2)o1 (stereo not given)	-9	1	x	x	-4	1537	x	x	x
Cc1ccc2nc(N3C(=O)C(O)=C(C(=O)c4ccc(C)o4)C3c3cccc(O)c3)sc2c1 (stereo not given)	15	24*	1853	2305	10	1951	4	4	2
O=C(Nc1ccncc1)c1cncc(Br)c1	12	5	x	x	19	1683	x	x	x
CC(C)(C)c1ccc(OCC(=O)Nc2ccc3c4c(cccc24)C(=O)NC3=O)cc1	14	14	1741	2184	33*	1795	13	14	10
O=c1c(O)c(-c2ccc(O)cc2O)oc2cc(O)cc(O)c12	23*	7	1822	1969	9	1591	-5	-5	0
O=C(/C=C/c1ccccc1[N+](=O)[O-])c1ccccc1Br	-2	6	1649	1957	1	1838	x	x	x
O=C(Nc1ccc(NC(=S)NC(=O)C(c2ccccc2)c2ccccc2)cc1)c1ccccc1	4	0	x	x	6	1606	x	x	x
CC(C)NC(=O)c1cc(=O)n(C)c(=O)n1C	2	12	x	x	-9	1709	x	x	x
O=C(O)c1cnn(-c2ccccc2)c1-n1cccc1	3	7	x	x	14	1618	x	x	x
